Laboratory results reported in PubChem BioAssay (NCATS).
Inconclusive results are not listed. Active and inactive are the calls of the source. Unless noted, calls follow the shape of the dose curve; as a rule, active = well fitted curve in the direction sought with a large enough effect; inconclusive = small, poorly fitted or top-dose-only effect, or another doubt; inactive = no such curve, though single readings can be large; an effect the other way counts as inactive or inconclusive.

Legend:
[1] = qHTS Assay for Identification of Small Molecule Inducers of Hypoxia Response (AID 2120; active = well fitted curve in the direction sought with a large enough effect in the signal ratio, with a control signal flat, not every such curve was filed as active; the % refers to the signal ratio)
Procedure, shortened: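 HRE-beta-lactamase reporter in CellSensor HRE-bla ME-180 cells, 2500 cells/well in Opti-MEM with 0.5% dialyzed FBS; compounds tested as titration series, 17 h at 37 degrees C. CCF4 substrate 2.5 h at room temperature; AC50 from 460/530 nm ratio.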

[2] = Cytometric Cell-Based qHTS for Inhibitors of the mTORC1 Signaling Pathway in MEF (Tsc2-/-, p53-/-) Cells (AID 2660);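 also: percent of cells above a phospho-rpS6 to PI ratio cutoff in each well; series mostly up to about 38 µM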
Procedure, shortened: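 Tsc2-/-, p53-/- MEFs (empty vector) exposed to compound 24 h at 37 C, fixed, stained with Alexa-488 anti-phospho-rpS6 Ser235/236 and propidium iodide. Acumen laser scanning; phospho-S6/PI ratio thresholded against 7.5 nM rapamycin, reported as % positive cells.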

[3] = High Content Imaging Cell-Based qHTS for Inhibitors of the mTORC1 Signaling Pathway in MEF Cells (AID 2667);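 also: Tsc2-/- p53-/- MEFs stably re-expressing wild-type Tsc2 exposed 24 h; series mostly up to about 38 µM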
Procedure, shortened: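 Immunofluorescence for rpS6 phosphorylation in MEFs of Tsc2-/-, p53-/- background rescued with WT Tsc2. Compound exposure lasted 24 hrs. Inhibition was scored against rapamycin-treated control wells.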

[4] = qHTS for differential inhibitors of proliferation of Plasmodium falciparum line Dd2 (AID 1882); conditions: Potency: Plasmodium falciparum Dd2 proliferation inhibition; also: nearly all actives have a fitted effect of over 65% in size; also: potency is read from the fitted curve at half-maximal effect
Procedure, shortened: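 SYBR Green I DNA fluorescence read-out, ex 485/em 535 nm. Signals were normalized to 0.29 uM artemisinin and DMSO wells, then corrected using vehicle-only plates flanking each stack. Parasite growth ran 72 h in erythrocytes before lysis.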

[5] = qHTS for differential inhibitors of proliferation of Plasmodium falciparum line W2 (AID 1883); conditions: Potency: Plasmodium falciparum W2 proliferation inhibition;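 also: parasites grown with compound for 72 h before lysis and staining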; also: potency is read from the fitted curve at half-maximal effect
[6] = qHTS for differential inhibitors of proliferation of Plasmodium falciparum line HB3 (AID 1886); conditions: Potency: Plasmodium falciparum HB3 proliferation inhibition;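 also: parasites grown with compound for 72 h before SYBR Green readout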; also: potency is read from the fitted curve at half-maximal effect
[7] = qHTS Assay for Modulators of Human Peripheral Myelin Protein 22 (PMP22) Expression/Activity (AID 1967; active = well fitted curve in the direction sought with a large enough effect in the signal ratio; the % refers to the signal ratio)
Procedure, shortened: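 Luminescence ratio of Pmp22 promoter-driven green luciferase to EF-alpha-driven red luciferase, in engineered mouse MSC80 Schwann cells, served as read-out. Compounds were incubated 24h; untreated cells defined 0% Activity; curves were classified by r2, magnitude and activity.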

[8] = biological target: Ferritin light chain (Equus caballus) (UniProt P02791); assay: qHTS Validation Assay for Identification of Novel General Anesthetics (AID 2323); also: series mostly up to about 77 µM
Procedure, shortened: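 Fluorescence at 535 nm (excitation 380 nm) reported loss of 1-AMA binding to horse-spleen apoferritin (10 uM) in PBS with 50% saturated 1-aminoanthracene, after 10 min room-temperature incubation with compound; values from Hill fits of normalized response.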

[9] = biological target: ATP-dependent DNA helicase Q1 (Homo sapiens) (UniProt P46063); assay: qHTS Validation Assay for Inhibitors of RecQ-Like Dna Helicase 1 (RECQ1) (AID 2353)
Procedure, shortened: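 50 nM RECQ1T1 preincubated 15 min with compound in Tris pH 8.0 buffer with MgCl2, DTT, Tween-20 and 2.5 ug/ml poly(dI-dC); started with 200 nM TAMRA/BHQ-2 forked duplex and 2 mM ATP. Unwinding read as fluorescence (525/598 nm), two reads 2 h apart.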

[10] = biological target: RecQ-like DNA helicase BLM (Homo sapiens) (UniProt P54132); assay: qHTS Validation Assay for Inhibitors of Bloom's syndrome helicase (BLM) (AID 2364)
Procedure, shortened: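 Forked 20-bp duplex substrate (200 nM, TAMRA/BHQ-2) plus 2 mM ATP added after 15 min compound preincubation with 50 nM enzyme, pH 8.0, poly(dI-dC) 2.5 ug/ml. Strand separation followed by fluorescence (525/598 nm) over 2 h, normalized to enzyme-free and DMSO controls.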

Measured: Potency

Chain of Ferritin light chain (Equus caballus) (P02791 2-175 limits assumed): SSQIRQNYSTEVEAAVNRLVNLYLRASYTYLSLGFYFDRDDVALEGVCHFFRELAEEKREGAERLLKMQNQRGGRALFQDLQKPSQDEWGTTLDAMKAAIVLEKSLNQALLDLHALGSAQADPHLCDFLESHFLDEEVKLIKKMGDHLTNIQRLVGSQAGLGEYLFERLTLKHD
Chain of ATP-dependent DNA helicase Q1 (Homo sapiens) (P46063 whole entry, looked up): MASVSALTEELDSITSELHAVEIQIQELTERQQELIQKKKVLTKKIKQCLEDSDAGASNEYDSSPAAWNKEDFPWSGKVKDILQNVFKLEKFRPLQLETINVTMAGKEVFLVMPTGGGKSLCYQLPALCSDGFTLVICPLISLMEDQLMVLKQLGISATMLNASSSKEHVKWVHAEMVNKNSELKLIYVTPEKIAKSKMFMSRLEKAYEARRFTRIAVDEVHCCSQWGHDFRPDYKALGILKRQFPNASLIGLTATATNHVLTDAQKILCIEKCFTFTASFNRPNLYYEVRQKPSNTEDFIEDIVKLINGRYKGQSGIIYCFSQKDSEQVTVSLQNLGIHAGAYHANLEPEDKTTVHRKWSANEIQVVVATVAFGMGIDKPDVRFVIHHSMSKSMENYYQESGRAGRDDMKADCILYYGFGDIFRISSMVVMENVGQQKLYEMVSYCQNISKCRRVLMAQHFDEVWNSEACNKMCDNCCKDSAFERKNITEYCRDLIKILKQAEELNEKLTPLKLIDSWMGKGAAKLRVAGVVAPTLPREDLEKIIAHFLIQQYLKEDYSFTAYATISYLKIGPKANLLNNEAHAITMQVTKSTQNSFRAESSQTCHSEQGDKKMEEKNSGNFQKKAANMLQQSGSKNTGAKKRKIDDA
Chain of RecQ-like DNA helicase BLM (Homo sapiens) (P54132 whole entry, looked up): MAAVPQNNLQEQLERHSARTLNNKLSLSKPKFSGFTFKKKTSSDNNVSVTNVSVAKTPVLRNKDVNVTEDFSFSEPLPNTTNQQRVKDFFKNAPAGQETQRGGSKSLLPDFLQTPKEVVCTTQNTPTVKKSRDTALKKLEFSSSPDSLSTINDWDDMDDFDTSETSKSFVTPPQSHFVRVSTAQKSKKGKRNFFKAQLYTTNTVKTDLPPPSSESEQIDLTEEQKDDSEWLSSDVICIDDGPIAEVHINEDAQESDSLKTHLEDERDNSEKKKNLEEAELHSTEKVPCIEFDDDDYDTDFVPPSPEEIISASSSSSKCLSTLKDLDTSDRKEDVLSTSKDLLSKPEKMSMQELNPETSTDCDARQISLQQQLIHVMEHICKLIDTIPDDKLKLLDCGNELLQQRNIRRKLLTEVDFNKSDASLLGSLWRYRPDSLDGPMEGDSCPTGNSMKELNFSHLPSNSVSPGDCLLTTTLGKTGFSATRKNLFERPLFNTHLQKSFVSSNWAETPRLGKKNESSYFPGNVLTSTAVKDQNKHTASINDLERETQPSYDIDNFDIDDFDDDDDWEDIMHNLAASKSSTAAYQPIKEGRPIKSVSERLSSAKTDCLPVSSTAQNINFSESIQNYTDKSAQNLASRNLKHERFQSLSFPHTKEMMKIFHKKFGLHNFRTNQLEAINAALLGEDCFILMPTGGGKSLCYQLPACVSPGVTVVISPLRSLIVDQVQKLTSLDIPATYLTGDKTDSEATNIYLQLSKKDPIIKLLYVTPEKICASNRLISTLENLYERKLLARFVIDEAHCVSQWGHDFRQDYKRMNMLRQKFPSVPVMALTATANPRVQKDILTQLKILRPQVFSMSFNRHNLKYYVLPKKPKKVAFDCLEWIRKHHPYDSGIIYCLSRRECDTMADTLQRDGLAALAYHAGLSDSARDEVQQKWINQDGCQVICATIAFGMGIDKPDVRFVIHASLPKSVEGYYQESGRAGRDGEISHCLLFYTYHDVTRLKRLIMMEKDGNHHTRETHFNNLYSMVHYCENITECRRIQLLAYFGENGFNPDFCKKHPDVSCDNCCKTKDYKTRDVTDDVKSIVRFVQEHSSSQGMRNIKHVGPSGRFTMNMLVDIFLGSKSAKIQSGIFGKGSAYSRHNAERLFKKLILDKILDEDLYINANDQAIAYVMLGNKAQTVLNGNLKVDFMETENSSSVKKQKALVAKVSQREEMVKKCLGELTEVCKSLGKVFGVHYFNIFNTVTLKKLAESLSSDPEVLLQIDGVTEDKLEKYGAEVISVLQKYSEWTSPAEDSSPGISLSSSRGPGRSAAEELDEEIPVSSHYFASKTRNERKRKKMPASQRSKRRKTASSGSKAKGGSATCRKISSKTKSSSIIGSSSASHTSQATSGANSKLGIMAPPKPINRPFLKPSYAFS

CCCC(C)(COC(N)=O)COC(N)=O
inactive: [1]

COc1ccc2c(c1OC)C(=O)O[C@H]2[C@@H]1c2cc3c(cc2CCN1C)OCO3
inactive: [2] | [3]

Nc1ccccc1
inactive: [1]

NCCc1ccc(O)cc1
not listed: [1] | [10]
inactive: all other assays above

O=C(O)CCCc1ccc(N(CCCl)CCCl)cc1
active: [5] 11.2 µM
inactive: [1] | [8] | [9] | [2] | [3]

CN1C(=O)CCS(=O)(=O)C1c1ccc(Cl)cc1 (stereo unspecified)
not listed: [1] | [5] | [7]
inactive: all other assays above

CC(C)c1cccc(C(C)C)c1O
not listed: [1] | [8] | [10]
inactive: all other assays above

CC(=O)N1CCN(c2ccc(OC[C@H]3CO[C@](Cn4ccnc4)(c4ccc(Cl)cc4Cl)O3)cc2)CC1
active: [4] 7.94 µM | [5] 7.08 µM | [6] 11.2 µM

O=c1[nH]oc2c1CCNC2
inactive: [4] | [5] | [6] | [9] | [2] | [3]

CC(C)N(CCC(C(N)=O)(c1ccccc1)c1ccccn1)C(C)C (stereo unspecified)
active: [5] 8.91 µM
not listed: [1]
inactive: all other assays above

CC(NC(C)(C)C)C(=O)c1cccc(Cl)c1 (stereo unspecified)
inactive: [6] | [7] | [8] | [9] | [2] | [3]
